Values joined by “and” are separate entries in the source; they are usually repeats but may differ in a detail not shown here. Identical values can stand only once. Inconclusive results are not listed. Values without a mark were called inactive. Active and inactive are the calls of the source. Unless noted, calls come from the whole dose curve; as a rule, active = well fitted curve in the direction sought with a large enough effect in the repeat runs; inconclusive = weak or mixed curves; inactive = no such curve, though single readings can be large; an effect the other way counts as inactive or inconclusive.

Experiment [1] in a line: qHTS assay to identify small molecule antagonists of the vitamin D receptor (VDR) signaling pathway - cell viability counter screen (AID 743225). Note: nearly all actives have a fitted effect of over 50% in size. In a few lines:
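Cells (VDR-UAS-bla HEK 293T) are plated, rested 4 h at 37C, dosed with compound and 3 nM final 1-alpha,25-dihydroxy vitamin D3, and incubated 16 h. Viability is taken from CellTiter-Glo luminescence in the reporter wells.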
On the technique in general: In qHTS, concentration-response curves come from the screen itself.

Experiment [2] can be described thus: qHTS assay to identify small molecule agonists of the NFkB signaling pathway (AID 1159509; active = well fitted curve in the direction sought with a large enough effect in the signal ratio in the repeat runs, not every such curve was filed as active; the % refers to the signal ratio; note: series mostly up to about 61 µM). In a few lines:
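Readout: FRET fluorescence, 405 nm excitation, 460/530 nm emission; beta-lactamase expression disrupts FRET. Cells: ME-180 stably carrying NF-kB-driven bla reporter. Compound exposure 5 hr, 37 C, 5% CO2.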

A short description of experiment [3]: qHTS assay to identify small molecule agonists of the NFkB signaling pathway - cell viability counter screen (AID 1159515; calls by dose curve; note: series mostly up to about 61 µM; nearly all actives have a fitted effect of over 55% in size). The procedure, abridged:
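Plate 2,000 NFkB-bla ME-180 cells/well; incubate overnight. Add compounds, 5 hr at 37 C. Add FRET substrate, 1.5 hr RT. Add CellTiter-Glo, 30 min RT; read luminescence.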

Experiment [4] is described as follows: qHTS assay to identify small molecule agonists of the endoplasmic reticulum stress response signaling pathway (AID 1159516; active = well fitted activation curve with a large enough effect in the signal ratio in the repeat runs, not every such curve was filed as active; the % refers to the signal ratio). The procedure, abridged:
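Beta-lactamase expression from the ER stress response element in HeLa reporter cells is quantified with the LiveBLAzer B/G FRET substrate, read at 405 nm excitation after 2 hr at room temperature, following 5 hr compound treatment at 37 C.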

Experiment [5] in a line: qHTS assay to identify small molecule agonists of the endoplasmic reticulum stress response signaling pathway - cell viability counter screen (AID 1159517; calls by dose curve; note: series mostly up to about 61 µM; nearly all actives have a fitted effect of over 50% in size). The procedure, abridged:
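Steps: seed 1,500 ESRE-bla HeLa cells per well; incubate overnight at 37 C, 5% CO2; add compounds in DMSO for 5 hr; run FRET substrate 2 hr RT; add CellTiter-Glo, wait 30 min, read luminescence.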

The target in experiment [6] is Nuclear receptor ROR-gamma (Homo sapiens) (UniProt P51449). Description: qHTS assay to identify small molecule antagonists of the retinoid-related orphan receptor gamma (ROR-gamma) signaling pathway (AID 1159521; note: nearly all actives have a fitted effect of over 50% in size; note: potency is the fitted concentration of half-maximal effect). The procedure, abridged: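 RORγ antagonism is scored from reduced reporter luminescence in Tet-on CHO cells. Induction used 1 uM final doxycycline hyclate for 16 h at 37 C, following a 2 h compound exposure.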

A short description of experiment [7]: qHTS assay to identify small molecule agonists of the AP-1 signaling pathway - cell viability counter screen (AID 1159525; calls by dose curve; note: nearly all actives have a fitted effect of over 55% in size). In a few lines: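 Same-well cytotoxicity counter screen of the Tox21 10K library in ME-180 cells. The readout is ATP-dependent luminescence after 5 h compound treatment. Data are normalised to DMSO and tetra n-octyl ammonium bromide controls.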

The nature of experiment [8]: qHTS assay to identify small molecule agonists of the AP-1 signaling pathway (AID 1159526; calls by dose curve).
In experiment [9] the target is Retinoic acid receptor RXR-alpha (Homo sapiens) (UniProt P19793). Nature of the experiment: qHTS assay to identify small molecule agonists of the RXR signaling pathway (AID 1159527; calls by dose curve; note: nearly all actives have a fitted effect of over 35% in size). In a few lines:
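qHTS of the Tox21 10K library in GeneBLAzer RXR-alpha HEK 293T cells carrying a beta-lactamase reporter […]; 16 hr treatment, 9-cis retinoic acid as agonist control, FRET read-out.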

Experiment [10] in a line: qHTS assay to identify small molecule agonists of the RXR signaling pathway - cell viability counter screen (AID 1159529). Note: nearly all actives have a fitted effect of over 50% in size. Note: potency is the fitted concentration of half-maximal effect. The procedure, abridged: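 Cell viability is measured by CellTiter-Glo luminescence, 30 min at room temperature, in wells already read for beta-lactamase. Engineered HEK 293T cells (RXR-alpha-UAS-bla) are dosed 16 hr at 37 C. Tetraoctyl ammonium bromide serves as positive control.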

A short description of experiment [11]: qHTS assay to identify small molecule antagonists of the retinoid acid receptor (RAR) signaling pathway - cell viability counter screen (AID 1159551). Note: nearly all actives have a fitted effect of over 35% in size. The procedure, abridged: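 Viability of C3RL4 cells is quantified from ATP by luminescence after 6 h treatment at 37 C with compounds and 1 uM retinol.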
Experiment [12] in a line: qHTS assay to identify small molecule antagonists of the retinoic acid receptor (RAR) signaling pathway (AID 1159552; note: nearly all actives have a fitted effect of over 50% in size). In a few lines: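 Quantitative HTS in C3RL4 RARE-luciferase reporter cells. Compounds were added with 1 uM (final) retinol; luminescence was read after 6 hr.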
Experiment [13] in a line: qHTS assay to identify small molecule agonists of the retinoic acid receptor (RAR) signaling pathway (AID 1159553). In a few lines: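 Compounds dissolved in DMSO were pinned onto C3RL4 cells seeded the previous day, and plates were held 6 hr at 37 C. RARE-driven luciferase output was then read by luminescence.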
Experiment [14] in a line: qHTS assay to identify small molecule antagonists of the retinoid-related orphan receptor gamma (ROR-gamma) signaling pathway - cell viability counter screen (AID 1159520). Note: nearly all actives have a fitted effect of over 50% in size. In a few lines: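 Tet-on ROR gamma CHO cells were given compounds for 2 hr, then doxycycline hyclate at 1 uM final, and incubated 16 hr at 37 C. Viability was measured as ATP content by CellTiter-Glo luminescence.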

Sequence of Retinoic acid receptor RXR-alpha (Homo sapiens) (P19793 whole entry, looked up): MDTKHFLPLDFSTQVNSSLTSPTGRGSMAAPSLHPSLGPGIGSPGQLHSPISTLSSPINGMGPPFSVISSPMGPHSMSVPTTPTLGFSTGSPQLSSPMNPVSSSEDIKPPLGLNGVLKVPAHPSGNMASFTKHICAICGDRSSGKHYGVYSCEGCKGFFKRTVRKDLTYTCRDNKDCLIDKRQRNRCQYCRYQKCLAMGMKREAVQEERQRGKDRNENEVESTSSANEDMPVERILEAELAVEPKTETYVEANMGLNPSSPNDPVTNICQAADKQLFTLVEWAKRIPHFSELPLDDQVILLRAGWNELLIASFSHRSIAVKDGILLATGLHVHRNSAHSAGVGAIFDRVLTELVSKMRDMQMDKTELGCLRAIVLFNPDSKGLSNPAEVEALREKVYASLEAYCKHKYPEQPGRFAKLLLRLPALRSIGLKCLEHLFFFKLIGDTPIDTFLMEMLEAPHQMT

`CCOc1cc(OP(=S)(OC)OC)nc(CC)n1`: the Potency entry in experiment [1], in [5], in [6], in [7], in experiment [9] and in experiment [10] was “inactive” in each case. Further, the Potency entry in experiment [11], in experiment [12] and in [13] was “inactive” each time. Further, the result in [2], in experiment [3], in [4] and in experiment [8] was inactive.

Consider `C=C1CC[C@@]2(O)[C@H]3Cc4ccc(O)c5c4[C@@]2(CCN3CC2CC2)[C@H]1O5`, for which the Potency result in [1], in [5], in experiment [6], in [7], in [9] and in experiment [10] was “inactive” throughout. In addition, the Potency entry in experiment [11], in experiment [12] and in [13] was “inactive” in each case. Besides, the molecule was classed as inactive in experiment [2], in experiment [3], in experiment [4] and in [8].

Turning to `O=P(O)(O)CN(CP(=O)(O)O)CP(=O)(O)O`, the Potency entry in experiment [1], in experiment [5], in experiment [14], in experiment [6], in [7] and in experiment [9] was “inactive” each time. The Potency entry in experiment [10], in experiment [11], in [12] and in [13] was “inactive” throughout. For the same molecule, the result in [2], in experiment [3] and in experiment [8] was inactive.

As to `CC(C)N(Cc1ccccc1)C(=O)C(C)(C)C`, the Potency entry in experiment [1], in experiment [5], in experiment [14], in experiment [6], in experiment [10] and in experiment [11] was “inactive” throughout. The Potency entry in experiment [12] and in [13] was “inactive” throughout. In addition, the result in experiment [2], in [3], in experiment [4] and in [8] was inactive.

Turning to `CN(CCO)CCO`, the Potency entry in [1], in experiment [5], in experiment [6], in experiment [9], in experiment [10] and in experiment [11] was “inactive” each time. Further, the Potency result in experiment [12] and in experiment [13] was “inactive” throughout. Also, the outcome in [2], in experiment [3], in [4] and in experiment [8] was inactive.

For the molecule `O=C(CCl)NCO`, the Potency result in [1], in experiment [5], in experiment [6], in [7], in experiment [9] and in [10] was “inactive” throughout. Moreover, the Potency entry in experiment [11] and in experiment [12] was “inactive” each time. For the same molecule, the call in experiment [2], in experiment [3], in experiment [4] and in experiment [8] was inactive.

For the molecule `CC(C)(C)c1cc(O)ccc1O`, the Potency result in [1], in experiment [5], in [14] and in [12] was “inactive” in each case. For the same molecule, the molecule was classed as inactive in experiment [2], in [3] and in experiment [4]. For the same molecule, the Potency is 13.7 µM (active) and 24.3 µM (active) in experiment [6]; 21.9 µM (active) and 24.5 µM (active) in experiment [10].

Consider `CCC1(c2ccccc2)C(=O)N(COC)C(=O)N(COC)C1=O`, for which the Potency entry in experiment [1], in experiment [5], in experiment [6], in [7], in experiment [9] and in experiment [10] was “inactive” in each case. In addition, the Potency result in experiment [11], in experiment [12] and in experiment [13] was “inactive” in each case. Moreover, the molecule was classed as inactive in [2], in experiment [3], in experiment [4] and in experiment [8].

In the case of `C#CC(C)(C)O`, the Potency entry in experiment [1], in experiment [5], in experiment [6], in experiment [9], in [10] and in [11] was “inactive” throughout. Further, the Potency result in [12] and in experiment [13] was “inactive” each time. In addition, the call in experiment [2], in [3], in experiment [4] and in experiment [8] was inactive.

For `CCCCCCCCSC(=O)Oc1cc(Cl)nnc1-c1ccccc1`, the Potency result in experiment [1], in experiment [5], in [6], in experiment [7], in experiment [9] and in experiment [10] was “inactive” in each case. Further, the Potency entry in experiment [11], in experiment [12] and in experiment [13] was “inactive” each time. Further, the molecule was classed as inactive in experiment [2], in experiment [3], in experiment [4] and in experiment [8].

On to `CCCCS(=O)(=O)Cl`, for which the Potency result in experiment [1], in experiment [5], in experiment [6], in [9], in experiment [10] and in [11] was “inactive” in each case. Further, the Potency result in experiment [12] and in experiment [13] was “inactive” throughout. For the same molecule, the call in [2], in [3], in experiment [4] and in experiment [8] was inactive.

The values above are taken from PubChem BioAssay (Tox21).
